Here are results for 45 molecules from PubChem BioAssay AID1851 (National Center for Advancing Translational Sciences (NCATS), 2009).

Where “and” joins values, the source holds several entries; their conditions need not be identical. Equal values may be shown once. In all, about 16,000 compounds went through this assay and about 5,700 (36%) were called active. Not shown: some 24% with an inconclusive outcome. Calls follow the shape of the dose curve; as a rule, active = well fitted curve in the direction sought with a large enough effect; inconclusive = small, poorly fitted or top-dose-only effect, or effect the other way; inactive = no such curve, though single readings can be large or run the other way. The list shows a part of the results.
% is scaled to controls: 0 for no effect and ±100 for the full control effect.

Chain of Cytochrome P450 1A2 (Homo sapiens) (P05177 whole entry, looked up): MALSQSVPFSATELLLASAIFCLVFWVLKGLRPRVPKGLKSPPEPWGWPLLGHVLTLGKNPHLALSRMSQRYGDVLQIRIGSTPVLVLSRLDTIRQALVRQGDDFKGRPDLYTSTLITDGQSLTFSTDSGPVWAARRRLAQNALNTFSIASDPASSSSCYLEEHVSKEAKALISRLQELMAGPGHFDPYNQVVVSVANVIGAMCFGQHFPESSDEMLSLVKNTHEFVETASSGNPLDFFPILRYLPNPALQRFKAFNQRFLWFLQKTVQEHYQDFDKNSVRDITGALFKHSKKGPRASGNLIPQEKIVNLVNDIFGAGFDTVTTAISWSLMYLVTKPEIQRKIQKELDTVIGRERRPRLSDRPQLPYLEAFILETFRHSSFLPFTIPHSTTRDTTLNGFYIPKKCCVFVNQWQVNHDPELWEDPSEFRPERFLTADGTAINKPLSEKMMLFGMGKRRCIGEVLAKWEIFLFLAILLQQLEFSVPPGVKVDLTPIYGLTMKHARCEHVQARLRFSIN

This assay addresses Cytochrome P450 1A2 (Homo sapiens) (UniProt P05177). Put plainly: Cytochrome panel assay with activity outcomes. The note with it: recombinant CYP, pro-luciferin dealkylation, luminescence, p450-cyp1a2; series mostly up to 57.1 µM; activity, negative = inhibition: at the top concentration.
As for `O=S1(=O)C=C(Oc2ccc3ccccc3c2)c2ccccc21`, the concentration at half-maximal activity (AC50) is 1.26 µM (active). For `C[C@@H]1CN2[C@H](c3ccc(Br)cc3)[C@H](C)CC[C@H]2C(=O)O1`, the activity, negative = inhibition was -6.13% [at 11.4 µM] (inactive). For `COCc1cc(=O)[nH]c2cc(NC(=O)C(F)(F)F)c(C)cc12`, the half-maximal activity concentration (AC50) was 11.2 µM (active). On to `C[C@H]1C[C@H]2[C@H]3CCC4=CC(=O)C=C[C@@]4(C)[C@]3(F)[C@H](O)C[C@]2(C)[C@@]1(O)C(=O)COP(=O)(O)O`, for which the activity, negative = inhibition was 2.48% [at 11.4 µM] (inactive). Regarding `O=C(O)CN1CCN(Cc2ccccc2)C1=O`, the “activity, negative = inhibition” value was -26.6% (inactive). On to `CO[C@H]1COC(=O)[C@H]2CCCN2C(=O)C/C=C\[C@@H](C)[C@H](OC)COC(=O)C/C=C\[C@@H]1C`, for which the activity, negative = inhibition is 1.68% [at 11.4 µM] (inactive). For `CC12CC[C@@H]3c4ccc(OP(=O)(O)O)cc4CCC3C1CCC2=O` (stereo not given in full), the activity, negative = inhibition was -13.4% [at 2.29 µM] (inactive). Turning to `COc1ccc2c(c1OC)C(=O)N(C(C)C(=O)O)C2=O` (stereo not given), the “activity, negative = inhibition” value is 4.35% (inactive).

Turning to `CCN(CC)Cc1c(O)ccc2c(=O)c(Oc3ccccc3OC)coc12`, the “activity, negative = inhibition” value was 39.3% (inactive). Turning to `Cn1c(=O)[nH]c(=O)c2c1nc(CN1CCOCC1)n2CCCO`, the “activity, negative = inhibition” value was 2.56% (inactive).

Regarding `c1ccc(Nc2nc(-c3cccnc3)nc3ccccc23)cc1`, the half-maximal activity concentration (AC50) was 0.398 µM (active). Still for that read-out and setting: with `COc1ccc(-c2nc3cnc(N(C)C)nc3n(C[C@H]3CCCO3)c2=O)cc1` the figure was 3.16 µM (active); with `O=c1c2c(-c3cccs3)csc2[nH]c(=S)n1-c1ccccc1`, 12.6 µM (active).

Regarding `Cc1cccc(CNc2ncnc3ccc(-c4cccnc4)cc23)c1`, the half-maximal activity concentration (AC50) is 0.316 µM (active). Consider `COc1ccc(-c2nc3cnc(Nc4cccc(OC)c4)nc3n(Cc3cccs3)c2=O)cc1`, for which the “activity, negative = inhibition” value was -12.7% (inactive). For the molecule `O=C1CCCCCC1C1(O)C(=O)Nc2ccc(Br)cc21` (stereo not given), the “activity, negative = inhibition” value was -18.8% (inactive). On to `CC[C@H](Cc1c(I)cc(I)c(N)c1I)C(=O)O`, for which the AC50 was 12.6 µM (active).

On to `CSc1ccc(CNc2ccccc2)cc1`, for which the AC50 is 25.1 µM (active). In the case of `Cc1ccc(OC(=O)c2ccc(N3CCOCC3)c([N+](=O)[O-])c2)cc1`, the “activity, negative = inhibition” value is -58.9% (inactive). `O=C(O)[C@H]1CC=CC[C@@H]1C(=O)Nc1cccc(O)c1`: the “activity, negative = inhibition” value is -18.8% [at 11.4 µM] (inactive).

For `FC(F)(F)c1ccccc1-c1ccc2ncnc(N3CCOCC3)c2c1`, the concentration at half-maximal activity (AC50) was 0.251 µM (active).

On to `O=C(O)/C=C/C(=O)Nc1ccc(F)cc1F`, for which the “activity, negative = inhibition” value is 20.4% (inactive). As to `CCNCCCNCCCNCCCNCC`, the “activity, negative = inhibition” value is -9.81% (inactive). `C#C[C@@]1(OC(C)=O)CC[C@@H]2[C@@H]3CCC4=C[C@@H](OC(C)=O)CC[C@H]4[C@H]3CC[C@]21C`: the activity, negative = inhibition is -7.62% [at 25.6 µM] (inactive). For `COc1ccc(CNC(=O)C2CC(c3cccc([N+](=O)[O-])c3)=NO2)cc1` (stereo not given), the concentration at half-maximal activity (AC50) was 15.8 µM (active). As to `CC1(C)CCC=[N+]1[O-]`, the “activity, negative = inhibition” value is -0.975% (inactive).

As for `Cn1cccc1/C=N/NC(=O)c1sc2ccccc2c1Cl`, the AC50 was 0.891 µM (active). `COc1ccc(S(=O)(=O)N(CC(=O)N2CCCC2)Cc2ccccc2)cc1`: the “activity, negative = inhibition” value was 2.54% (inactive). Regarding `c1cncc(CNc2ccnc(-c3ccc4c(c3)OCO4)n2)c1`, the concentration at half-maximal activity (AC50) is 0.126 µM (active). In the case of `C/C(CCN1CCCCc2nc(C)c(C)cc21)=N\OC[C@@H](C)[C@H](OCc1ccccc1)C(C)C`, the activity, negative = inhibition was -4.06% [at 11.4 µM] (inactive).

Consider `COc1ccc2[nH]cc(CCNc3ncncc3-c3cccc(NS(C)(=O)=O)c3)c2c1`, for which the AC50 is 12.6 µM (active).

Turning to `CC(C)C(NC(=O)C1CCCCC1)C(=O)NCc1ccccn1` (stereo not given), the “activity, negative = inhibition” value is -3.6% (inactive). `CCOC(=O)C1=C(CSc2nc(-c3ccccc3)ccc2C#N)OC(N)=C(C#N)C1c1ccc(OC)cc1` (stereo not given): the half-maximal activity concentration (AC50) was 2 µM (active). On the same count and under the same terms, in the case of `Cc1noc(C)c1-c1cc(N(C)Cc2ccco2)ncn1` it was 3.16 µM (active); in that of `COC(=O)CSc1cc(C(F)(F)F)nc(-c2ccccn2)n1`, 0.708 µM (active). For `CCc1c(C(=O)NCc2ccc3c(c2)OCO3)[nH]c(C)c1C(C)=O`, the half-maximal activity concentration (AC50) was 3.16 µM (active).

Regarding `O=C(Nc1ccc2nc(-c3ccc(Br)o3)[nH]c2c1)c1ccco1`, the AC50 was 3.55 µM (active). With `Cc1ccc(OC[C@H](O)[C@H](C)NC(C)C)c2c1CCC2`, the AC50 was 1.58 µM (active) and 398 nM (active). As for `C#CCCCO/N=C1/C[C@@H](O)[C@@H](O)[C@@H]2[C@@H]3C(=O)N(C[C@@H]4CCCO4)C(=O)[C@H]3CC[C@@H]12`, the “activity, negative = inhibition” value was 1.69% [at 11.4 µM] (inactive). For `CC(=O)Nc1c(S(=O)(=O)c2ccccc2)c2nc3ccccc3nc2n1Cc1ccccc1`, the “activity, negative = inhibition” value was -16% (inactive). For the molecule `Cn1c(=O)[nH]c(=O)c2c1nc(CN(Cc1ccccc1)Cc1ccccc1)n2CCN1CCOCC1`, the “activity, negative = inhibition” value was 2.25% (inactive). On to `N=C(N)SCc1cccc(-c2nc3ccccc3c(=O)o2)c1`, for which the activity, negative = inhibition was -10.3% [at 2.29 µM] (inactive). On the same count and under the same terms, with `COCCNC(=O)Cn1cnc2ccc(S(=O)(=O)N3CCC(C)CC3)cc2c1=O` the figure was -6.54% (inactive).

On to `N[C@@H](Cc1nn[nH]n1)C(=O)O`, for which the activity, negative = inhibition is -8.69% [at 11.4 µM] (inactive). As for `C#CCCCO/N=C1/C[C@@H](O)[C@@H](O)[C@@H]2[C@@H]3C(=O)N(CCC(=O)OCC)C(=O)[C@H]3CC[C@H]12`, the activity, negative = inhibition was -10.2% [at 11.4 µM] (inactive).
